From PMC7862700, “An all-to-all approach to the identification of sequence-specific readers for epigenetic DNA modifications on cytosine”

Key:
Assay in all cases: DAPPL (digital affinity profiling via proximity ligation, sequencing); 10 mM Tris-HCl pH 7.5, 50 mM NaCl, 1 mM DTT, 4% glycerol, room temperature, 30 min; GST-TFs on glutathione beads, 16-mer random dsDNA library, 0.1% formaldehyde crosslink after washing; high values mean tight binding
Conditions in all cases: protein: recombinant; tags: N-terminal GST; dsDNA, one strand shown
FLI1 = target: T1, FLI1 (Homo sapiens, UniProt Q01543 1-452)
T1 sequence: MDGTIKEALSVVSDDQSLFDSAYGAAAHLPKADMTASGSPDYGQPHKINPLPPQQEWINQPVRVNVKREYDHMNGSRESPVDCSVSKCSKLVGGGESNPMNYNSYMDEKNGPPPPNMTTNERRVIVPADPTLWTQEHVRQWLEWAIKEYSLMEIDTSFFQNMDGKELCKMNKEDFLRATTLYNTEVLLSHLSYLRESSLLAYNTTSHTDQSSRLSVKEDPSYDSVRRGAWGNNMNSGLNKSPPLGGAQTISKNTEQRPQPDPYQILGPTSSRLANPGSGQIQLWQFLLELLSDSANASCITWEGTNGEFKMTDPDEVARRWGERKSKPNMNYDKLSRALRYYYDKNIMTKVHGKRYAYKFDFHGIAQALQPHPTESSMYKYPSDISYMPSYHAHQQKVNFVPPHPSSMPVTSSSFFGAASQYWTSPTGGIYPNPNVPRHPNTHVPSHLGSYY
Summary of the method: (§1)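 Yeast served to express human transcription factors as GST fusions, which were then captured on glutathione beads and labelled with DNA barcodes. Pooled with a tag-only sample, they were incubated with 200 nmole of a 16-mer random double-stranded DNA library for 30 min at room temperature in Tris/NaCl/DTT/glycerol buffer, washed, crosslinked with 0.1% formaldehyde, ligated by proximity, amplified by PCR and sequenced. Dividing each hexamer's read frequency for a factor by its frequency for the tag-only sample gives the binding signal.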

GABPA = target: T2, GABPA (Homo sapiens, UniProt Q06546 1-454)
T2 sequence: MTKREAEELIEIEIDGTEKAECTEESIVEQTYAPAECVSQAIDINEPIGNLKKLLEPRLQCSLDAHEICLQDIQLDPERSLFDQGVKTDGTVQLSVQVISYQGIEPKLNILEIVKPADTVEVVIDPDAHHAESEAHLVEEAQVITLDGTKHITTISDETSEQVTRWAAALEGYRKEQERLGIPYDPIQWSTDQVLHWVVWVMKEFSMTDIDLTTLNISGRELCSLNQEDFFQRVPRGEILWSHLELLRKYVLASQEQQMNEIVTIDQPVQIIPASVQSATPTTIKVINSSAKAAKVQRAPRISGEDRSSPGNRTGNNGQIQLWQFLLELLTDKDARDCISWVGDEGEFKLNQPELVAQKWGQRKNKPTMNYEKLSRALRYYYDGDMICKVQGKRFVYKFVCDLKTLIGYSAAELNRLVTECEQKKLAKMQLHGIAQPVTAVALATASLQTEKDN
Summary of the method: as §1

EHF = target: T3, EHF (Homo sapiens, UniProt Q9NZC4 1-300)
T3 sequence: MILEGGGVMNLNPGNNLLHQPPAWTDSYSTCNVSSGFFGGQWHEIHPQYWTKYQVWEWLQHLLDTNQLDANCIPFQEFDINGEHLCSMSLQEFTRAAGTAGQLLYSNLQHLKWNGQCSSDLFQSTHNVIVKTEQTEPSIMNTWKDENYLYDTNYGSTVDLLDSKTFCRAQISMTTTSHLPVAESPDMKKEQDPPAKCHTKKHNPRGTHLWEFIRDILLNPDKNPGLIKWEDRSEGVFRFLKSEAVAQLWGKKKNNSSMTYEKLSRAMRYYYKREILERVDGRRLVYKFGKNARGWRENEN
Summary of the method: as §1

ETV2 = target: T4, ETV2 (Homo sapiens, UniProt O00321 1-342)
T4 sequence: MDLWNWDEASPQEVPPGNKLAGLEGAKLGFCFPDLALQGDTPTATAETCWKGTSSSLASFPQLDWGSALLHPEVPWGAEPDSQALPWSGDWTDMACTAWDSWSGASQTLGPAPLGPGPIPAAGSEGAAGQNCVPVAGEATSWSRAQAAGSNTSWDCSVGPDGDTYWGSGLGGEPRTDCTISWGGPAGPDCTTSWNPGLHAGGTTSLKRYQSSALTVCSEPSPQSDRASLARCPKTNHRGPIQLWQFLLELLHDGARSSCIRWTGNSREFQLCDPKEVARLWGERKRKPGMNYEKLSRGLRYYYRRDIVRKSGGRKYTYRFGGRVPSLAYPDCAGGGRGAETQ
Summary of the method: as §1

ELF3 = target: T5, ELF3 (Homo sapiens, UniProt P78545 1-371)
T5 sequence: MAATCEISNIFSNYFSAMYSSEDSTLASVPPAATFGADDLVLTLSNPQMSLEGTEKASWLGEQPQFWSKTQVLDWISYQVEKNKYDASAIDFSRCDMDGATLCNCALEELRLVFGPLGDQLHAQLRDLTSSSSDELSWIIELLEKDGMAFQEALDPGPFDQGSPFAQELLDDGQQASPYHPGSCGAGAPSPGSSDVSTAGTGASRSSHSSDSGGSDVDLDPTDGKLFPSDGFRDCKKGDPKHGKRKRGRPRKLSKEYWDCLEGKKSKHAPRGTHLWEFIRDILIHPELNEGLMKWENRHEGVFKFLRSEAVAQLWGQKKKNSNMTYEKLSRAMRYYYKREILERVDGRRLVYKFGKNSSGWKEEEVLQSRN
Summary of the method: as §1

ETV7 = target: T6, ETV7 (Homo sapiens, UniProt Q9Y603 1-341)
T6 sequence: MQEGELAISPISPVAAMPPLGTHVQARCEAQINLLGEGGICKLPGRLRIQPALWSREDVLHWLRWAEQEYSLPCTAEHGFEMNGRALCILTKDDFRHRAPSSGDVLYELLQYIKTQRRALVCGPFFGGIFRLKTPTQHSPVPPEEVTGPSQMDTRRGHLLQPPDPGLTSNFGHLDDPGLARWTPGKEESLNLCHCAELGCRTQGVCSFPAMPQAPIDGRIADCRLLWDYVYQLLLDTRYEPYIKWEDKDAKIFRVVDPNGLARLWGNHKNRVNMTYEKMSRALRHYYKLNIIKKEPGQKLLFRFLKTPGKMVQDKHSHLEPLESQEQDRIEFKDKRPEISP
Summary of the method: as §1

ETV6 = ETV6 (Homo sapiens, UniProt P41212 1-452)
Summary of the method: as §1

ELK1 = target: T7, ELK1 (Homo sapiens, UniProt P19419 1-428)
T7 sequence: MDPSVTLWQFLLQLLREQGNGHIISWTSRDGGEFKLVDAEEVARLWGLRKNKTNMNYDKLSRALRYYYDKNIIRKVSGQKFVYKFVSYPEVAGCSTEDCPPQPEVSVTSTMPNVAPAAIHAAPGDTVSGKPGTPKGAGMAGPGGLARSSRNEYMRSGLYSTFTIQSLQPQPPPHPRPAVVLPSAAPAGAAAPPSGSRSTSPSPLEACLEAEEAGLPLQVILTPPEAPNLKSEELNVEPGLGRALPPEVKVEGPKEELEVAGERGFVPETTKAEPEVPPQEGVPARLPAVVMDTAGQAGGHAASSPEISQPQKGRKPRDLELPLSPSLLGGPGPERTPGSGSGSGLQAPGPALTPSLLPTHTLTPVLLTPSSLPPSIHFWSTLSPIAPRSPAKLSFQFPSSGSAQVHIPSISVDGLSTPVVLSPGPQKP
Summary of the method: as §1

ELF1 = ELF1 (Homo sapiens, UniProt P32519 1-619)
Summary of the method: as §1

SPIB = SPIB (Homo sapiens, UniProt Q01892 1-262)
Summary of the method: as §1

SPIC = target: T8, SPIC (Homo sapiens, UniProt Q8N5J4 1-248)
T8 sequence: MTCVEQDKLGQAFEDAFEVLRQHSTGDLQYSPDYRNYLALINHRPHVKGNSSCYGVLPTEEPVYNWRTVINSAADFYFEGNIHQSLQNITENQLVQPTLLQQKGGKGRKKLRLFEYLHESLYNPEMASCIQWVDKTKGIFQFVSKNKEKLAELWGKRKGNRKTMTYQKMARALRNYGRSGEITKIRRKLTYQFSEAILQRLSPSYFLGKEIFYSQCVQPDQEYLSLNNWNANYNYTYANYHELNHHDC
Summary of the method: as §1

ELF4 = ELF4 (Homo sapiens, UniProt Q99607 1-663)
Summary of the method: as §1

ELK4 = target: T9, ELK4 (Homo sapiens, UniProt P28324-2 1-405)
T9 sequence: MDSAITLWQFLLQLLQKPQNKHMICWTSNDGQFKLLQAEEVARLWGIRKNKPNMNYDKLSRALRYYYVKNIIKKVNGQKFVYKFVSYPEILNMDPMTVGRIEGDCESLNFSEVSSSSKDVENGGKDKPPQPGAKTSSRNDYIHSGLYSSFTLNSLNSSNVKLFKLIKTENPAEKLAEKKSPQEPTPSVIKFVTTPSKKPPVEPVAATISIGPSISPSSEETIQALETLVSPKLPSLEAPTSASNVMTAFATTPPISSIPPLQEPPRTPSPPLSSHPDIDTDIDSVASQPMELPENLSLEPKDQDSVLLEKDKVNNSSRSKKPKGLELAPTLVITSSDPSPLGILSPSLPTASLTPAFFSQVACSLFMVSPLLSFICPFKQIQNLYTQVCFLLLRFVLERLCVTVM
Summary of the method: as §1

ETV1 = ETV1 (Homo sapiens, UniProt P50549 1-477)
Summary of the method: as §1

ERF = target: T10, ERF (Homo sapiens, UniProt P50548 1-548)
T10 sequence: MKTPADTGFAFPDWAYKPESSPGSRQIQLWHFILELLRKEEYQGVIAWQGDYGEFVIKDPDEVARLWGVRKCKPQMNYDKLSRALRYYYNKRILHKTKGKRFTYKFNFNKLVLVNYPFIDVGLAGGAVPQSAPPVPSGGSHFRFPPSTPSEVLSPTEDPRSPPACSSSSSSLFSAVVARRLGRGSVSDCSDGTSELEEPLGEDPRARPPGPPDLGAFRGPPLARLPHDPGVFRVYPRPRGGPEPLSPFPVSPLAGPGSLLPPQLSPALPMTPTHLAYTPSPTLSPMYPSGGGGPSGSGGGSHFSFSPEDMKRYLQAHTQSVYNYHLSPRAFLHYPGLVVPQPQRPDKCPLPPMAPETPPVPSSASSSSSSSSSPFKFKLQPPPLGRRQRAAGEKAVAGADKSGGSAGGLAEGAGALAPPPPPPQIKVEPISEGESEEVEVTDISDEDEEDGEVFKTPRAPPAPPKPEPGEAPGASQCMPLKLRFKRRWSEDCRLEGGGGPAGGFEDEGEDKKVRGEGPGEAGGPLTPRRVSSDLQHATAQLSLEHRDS
Summary of the method: as §1

ETV3L = target: T11, ETV3L (Homo sapiens, UniProt Q6ZN32 1-361)
T11 sequence: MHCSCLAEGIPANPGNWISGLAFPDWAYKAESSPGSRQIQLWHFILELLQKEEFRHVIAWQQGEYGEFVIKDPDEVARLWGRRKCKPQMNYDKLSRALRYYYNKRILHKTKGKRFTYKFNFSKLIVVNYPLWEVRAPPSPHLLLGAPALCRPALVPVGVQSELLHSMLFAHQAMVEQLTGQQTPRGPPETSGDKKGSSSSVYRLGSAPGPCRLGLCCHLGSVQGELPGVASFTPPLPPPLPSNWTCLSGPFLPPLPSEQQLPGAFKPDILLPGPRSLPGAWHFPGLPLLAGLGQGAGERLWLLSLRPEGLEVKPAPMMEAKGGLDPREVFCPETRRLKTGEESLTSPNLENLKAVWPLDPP
Summary of the method: as §1

ETS2 = target: T12, ETS2 (Homo sapiens, UniProt P15036 1-469)
T12 sequence: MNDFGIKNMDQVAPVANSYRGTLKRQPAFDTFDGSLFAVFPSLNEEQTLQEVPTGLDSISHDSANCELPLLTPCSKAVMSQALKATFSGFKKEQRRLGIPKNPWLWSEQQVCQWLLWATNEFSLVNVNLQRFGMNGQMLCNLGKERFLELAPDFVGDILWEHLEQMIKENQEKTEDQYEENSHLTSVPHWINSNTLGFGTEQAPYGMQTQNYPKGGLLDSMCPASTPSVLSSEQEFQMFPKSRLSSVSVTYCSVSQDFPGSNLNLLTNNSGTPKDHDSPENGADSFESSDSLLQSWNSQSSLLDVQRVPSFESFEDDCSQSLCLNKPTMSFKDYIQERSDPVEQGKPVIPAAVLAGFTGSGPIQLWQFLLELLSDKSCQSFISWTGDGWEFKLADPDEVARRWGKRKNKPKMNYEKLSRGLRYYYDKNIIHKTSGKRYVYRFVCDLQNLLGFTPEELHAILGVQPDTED
Summary of the method: as §1

ETV3 = target: T13, ETV3 (Homo sapiens, UniProt P41162-2 1-143)
T13 sequence: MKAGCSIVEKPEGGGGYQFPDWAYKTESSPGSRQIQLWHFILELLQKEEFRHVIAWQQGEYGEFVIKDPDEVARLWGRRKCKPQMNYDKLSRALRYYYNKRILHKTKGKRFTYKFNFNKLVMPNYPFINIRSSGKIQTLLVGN
Summary of the method: as §1

ELF4, sequence (Q99607 whole entry): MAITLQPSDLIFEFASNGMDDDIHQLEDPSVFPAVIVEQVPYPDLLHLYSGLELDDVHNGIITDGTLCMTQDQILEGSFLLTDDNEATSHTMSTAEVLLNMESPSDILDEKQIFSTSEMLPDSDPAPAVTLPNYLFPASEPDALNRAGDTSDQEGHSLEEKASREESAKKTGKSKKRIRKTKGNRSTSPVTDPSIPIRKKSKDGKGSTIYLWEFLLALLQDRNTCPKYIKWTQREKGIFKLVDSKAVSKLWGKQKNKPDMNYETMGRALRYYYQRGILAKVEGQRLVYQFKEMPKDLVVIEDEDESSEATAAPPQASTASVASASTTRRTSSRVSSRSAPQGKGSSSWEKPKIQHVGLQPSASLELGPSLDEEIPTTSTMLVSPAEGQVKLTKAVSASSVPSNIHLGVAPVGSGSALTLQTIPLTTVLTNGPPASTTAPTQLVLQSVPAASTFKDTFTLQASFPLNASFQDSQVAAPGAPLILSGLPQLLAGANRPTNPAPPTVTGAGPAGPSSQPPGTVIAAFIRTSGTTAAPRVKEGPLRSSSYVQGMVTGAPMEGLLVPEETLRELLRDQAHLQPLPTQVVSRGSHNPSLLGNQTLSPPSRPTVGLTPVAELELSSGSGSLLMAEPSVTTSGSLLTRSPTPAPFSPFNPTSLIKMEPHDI
SPIB, sequence (Q01892 whole entry): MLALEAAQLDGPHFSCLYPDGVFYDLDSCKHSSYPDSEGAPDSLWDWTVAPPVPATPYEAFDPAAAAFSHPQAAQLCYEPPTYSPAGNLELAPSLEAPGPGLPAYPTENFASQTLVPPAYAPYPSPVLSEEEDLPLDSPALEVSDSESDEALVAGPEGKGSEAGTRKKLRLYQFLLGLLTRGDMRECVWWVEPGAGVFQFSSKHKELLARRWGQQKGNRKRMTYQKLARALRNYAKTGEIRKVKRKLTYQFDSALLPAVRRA
ETV6, sequence (P41212 whole entry): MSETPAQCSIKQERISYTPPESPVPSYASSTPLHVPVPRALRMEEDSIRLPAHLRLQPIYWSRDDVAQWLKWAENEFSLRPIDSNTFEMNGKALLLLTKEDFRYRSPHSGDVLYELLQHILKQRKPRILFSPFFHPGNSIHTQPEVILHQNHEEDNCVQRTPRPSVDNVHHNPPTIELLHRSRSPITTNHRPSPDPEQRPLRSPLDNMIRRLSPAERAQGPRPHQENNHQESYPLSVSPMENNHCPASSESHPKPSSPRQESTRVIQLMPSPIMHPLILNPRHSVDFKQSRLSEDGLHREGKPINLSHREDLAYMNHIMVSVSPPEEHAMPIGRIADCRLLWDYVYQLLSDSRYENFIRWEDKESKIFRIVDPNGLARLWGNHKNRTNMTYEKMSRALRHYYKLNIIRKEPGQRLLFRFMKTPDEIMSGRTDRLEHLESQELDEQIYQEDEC
ETV1, sequence (P50549 whole entry): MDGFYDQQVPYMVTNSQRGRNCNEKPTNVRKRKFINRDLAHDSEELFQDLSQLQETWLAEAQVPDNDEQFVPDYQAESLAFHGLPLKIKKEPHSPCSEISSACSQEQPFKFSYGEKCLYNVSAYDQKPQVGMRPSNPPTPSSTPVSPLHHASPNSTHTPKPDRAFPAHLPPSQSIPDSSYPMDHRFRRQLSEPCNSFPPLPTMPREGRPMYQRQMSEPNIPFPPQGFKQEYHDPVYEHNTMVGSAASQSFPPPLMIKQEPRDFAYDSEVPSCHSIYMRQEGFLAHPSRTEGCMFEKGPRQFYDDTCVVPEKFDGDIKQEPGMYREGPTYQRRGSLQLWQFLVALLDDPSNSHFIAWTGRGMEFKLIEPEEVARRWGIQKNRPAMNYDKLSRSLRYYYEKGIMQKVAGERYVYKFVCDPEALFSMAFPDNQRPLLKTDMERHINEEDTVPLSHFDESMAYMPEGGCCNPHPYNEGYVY
ELF1, sequence (P32519 whole entry): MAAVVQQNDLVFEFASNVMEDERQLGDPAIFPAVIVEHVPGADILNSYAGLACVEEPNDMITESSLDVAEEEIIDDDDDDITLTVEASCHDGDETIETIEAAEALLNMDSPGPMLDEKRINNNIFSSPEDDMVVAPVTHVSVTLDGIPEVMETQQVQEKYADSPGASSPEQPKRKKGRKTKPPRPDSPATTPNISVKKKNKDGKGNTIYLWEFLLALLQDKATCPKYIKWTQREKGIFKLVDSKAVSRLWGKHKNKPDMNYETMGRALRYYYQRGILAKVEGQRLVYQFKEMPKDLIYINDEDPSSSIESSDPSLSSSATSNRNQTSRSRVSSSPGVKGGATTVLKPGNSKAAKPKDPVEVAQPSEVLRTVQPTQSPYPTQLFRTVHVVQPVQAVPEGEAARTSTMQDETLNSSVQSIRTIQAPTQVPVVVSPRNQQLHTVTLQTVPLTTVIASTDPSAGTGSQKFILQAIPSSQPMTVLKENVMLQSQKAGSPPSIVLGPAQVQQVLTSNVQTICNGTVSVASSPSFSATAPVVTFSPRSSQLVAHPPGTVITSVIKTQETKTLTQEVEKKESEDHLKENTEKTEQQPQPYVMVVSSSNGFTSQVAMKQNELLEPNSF

## TTGGAA
FLI1
  binding signal: 1.01 fold enrichment (6-mer frequency, TF over GST control)
GABPA
  binding signal: 1.03 fold enrichment (6-mer frequency, TF over GST control)
EHF
  binding signal: 1.04 fold enrichment (6-mer frequency, TF over GST control)
ETV2
  binding signal: 1.02 fold enrichment (6-mer frequency, TF over GST control)
ELF3
  binding signal: 1.06 fold enrichment (6-mer frequency, TF over GST control)
ETV7
  binding signal: 1 fold enrichment (6-mer frequency, TF over GST control)
ETV6
  binding signal: 1.03 fold enrichment (6-mer frequency, TF over GST control)

## GATGGG
FLI1
  binding signal: 1.03 fold enrichment (6-mer frequency, TF over GST control)
ELK1
  binding signal: 1.02 fold enrichment (6-mer frequency, TF over GST control)
ELF1
  binding signal: 1 fold enrichment (6-mer frequency, TF over GST control)
EHF
  binding signal: 1.02 fold enrichment (6-mer frequency, TF over GST control)
SPIB
  binding signal: 1.12 fold enrichment (6-mer frequency, TF over GST control)
SPIC
  binding signal: 1.08 fold enrichment (6-mer frequency, TF over GST control)
ELF4
  binding signal: 1.01 fold enrichment (6-mer frequency, TF over GST control)
ELK4
  binding signal: 1.01 fold enrichment (6-mer frequency, TF over GST control)
ETV1
  binding signal: 1.04 fold enrichment (6-mer frequency, TF over GST control)
ERF
  binding signal: 1 fold enrichment (6-mer frequency, TF over GST control)
ETV3L
  binding signal: 1.02 fold enrichment (6-mer frequency, TF over GST control)
ETS2
  binding signal: 1 fold enrichment (6-mer frequency, TF over GST control)
ETV7
  binding signal: 1.03 fold enrichment (6-mer frequency, TF over GST control)
ETV3
  binding signal: 1.04 fold enrichment (6-mer frequency, TF over GST control)
